About 2,000 (36%) of roughly 5,500 compounds were called active. Inconclusive results (about 18%) are left out. Rule as the data show it: active = normalized growth mostly below about 0.91 (no sharp cut-off); inconclusive = no clear call, values can overlap the other calls; inactive = mostly above about 0.92. The list shows a part of the results.
Test: chemical genetic growth profiling, strain panel (AID 1159580);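 also: tested at 20 µM; growth read once vehicle control cultures reached saturation at 30 °C; 1 = growth at the plate median or of vehicle wells; lower values mean less growth of the strain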
Conditions: S. cerevisiae deletion strains, growth OD

Measured: normalized growth

CSc1nc(N)c2ncn([C@@H]3O[C@H](COP(=O)(O)OP(=O)(O)O)[C@H](O)C3O)c2n1 (stereo partly drawn)
inactive: locus YAL013W, strain DEP1, stronger effect = lower value 1.01 | locus YAL040C, strain CLN3, stronger effect = lower value 1.01 | locus YCL061C, strain MRC1 (second series), stronger effect = lower value 1.01 | locus YDR363W, strain ESC2, stronger effect = lower value 1.04 | locus YER002W, strain NOP16, stronger effect = lower value 1 | locus YJR075W, strain HOC1, stronger effect = lower value 1.03 | locus YNL153C, strain GIM3, stronger effect = lower value 1.03 | locus YNL175C, strain NOP13, stronger effect = lower value 1.02 | locus YNL197C, strain WHI3, stronger effect = lower value 0.99 | locus YNL224C, strain SQS1, stronger effect = lower value 0.998 | locus YOR083W, strain WHI5 (second series), stronger effect = lower value 1.02 | locus YPL055C, strain LGE1, stronger effect = lower value 1.02 | locus YPL241C, strain CIN2, stronger effect = lower value 1
